# Measurements as given in ChEMBL document CHEMBL1961873, “Compounds: GSK PKIS; Assays: Nanosyn kinase panel” (2012).
# Assays:
# [1] = molecular target: Protein kinase C gamma type (Homo sapiens) (UniProt P05129); settings: at 1 µM;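 also: each value is an averaged percent inhibition of the enzyme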
# [2] = molecular target: T1, Protein kinase C iota type (Homo sapiens) (UniProt P41743); settings: at 0.1 µM
# T1 sequence (whole entry): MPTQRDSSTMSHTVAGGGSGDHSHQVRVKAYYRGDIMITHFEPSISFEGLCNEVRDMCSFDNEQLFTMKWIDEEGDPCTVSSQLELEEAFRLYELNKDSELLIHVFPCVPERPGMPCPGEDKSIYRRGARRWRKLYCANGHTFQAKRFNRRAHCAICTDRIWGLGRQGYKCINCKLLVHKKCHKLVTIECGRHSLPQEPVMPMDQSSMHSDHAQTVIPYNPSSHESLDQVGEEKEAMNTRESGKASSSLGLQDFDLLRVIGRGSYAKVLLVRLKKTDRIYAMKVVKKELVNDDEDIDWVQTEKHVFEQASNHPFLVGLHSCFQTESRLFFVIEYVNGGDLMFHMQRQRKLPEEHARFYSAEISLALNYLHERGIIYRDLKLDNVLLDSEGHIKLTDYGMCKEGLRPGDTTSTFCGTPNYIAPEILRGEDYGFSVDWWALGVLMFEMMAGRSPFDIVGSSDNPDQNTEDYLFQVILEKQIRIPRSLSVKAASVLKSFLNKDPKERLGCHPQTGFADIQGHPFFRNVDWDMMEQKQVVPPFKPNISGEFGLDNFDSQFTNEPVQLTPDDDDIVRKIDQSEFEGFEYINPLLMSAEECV
# [3] = molecular target: T1, Protein kinase C iota type (Homo sapiens); settings: at 1 µM
# [4] = molecular target: Protein kinase C theta type (Homo sapiens) (UniProt Q04759); settings: at 0.1 µM
# Sequence of Protein kinase C theta type (Homo sapiens) (Q04759 whole entry, looked up): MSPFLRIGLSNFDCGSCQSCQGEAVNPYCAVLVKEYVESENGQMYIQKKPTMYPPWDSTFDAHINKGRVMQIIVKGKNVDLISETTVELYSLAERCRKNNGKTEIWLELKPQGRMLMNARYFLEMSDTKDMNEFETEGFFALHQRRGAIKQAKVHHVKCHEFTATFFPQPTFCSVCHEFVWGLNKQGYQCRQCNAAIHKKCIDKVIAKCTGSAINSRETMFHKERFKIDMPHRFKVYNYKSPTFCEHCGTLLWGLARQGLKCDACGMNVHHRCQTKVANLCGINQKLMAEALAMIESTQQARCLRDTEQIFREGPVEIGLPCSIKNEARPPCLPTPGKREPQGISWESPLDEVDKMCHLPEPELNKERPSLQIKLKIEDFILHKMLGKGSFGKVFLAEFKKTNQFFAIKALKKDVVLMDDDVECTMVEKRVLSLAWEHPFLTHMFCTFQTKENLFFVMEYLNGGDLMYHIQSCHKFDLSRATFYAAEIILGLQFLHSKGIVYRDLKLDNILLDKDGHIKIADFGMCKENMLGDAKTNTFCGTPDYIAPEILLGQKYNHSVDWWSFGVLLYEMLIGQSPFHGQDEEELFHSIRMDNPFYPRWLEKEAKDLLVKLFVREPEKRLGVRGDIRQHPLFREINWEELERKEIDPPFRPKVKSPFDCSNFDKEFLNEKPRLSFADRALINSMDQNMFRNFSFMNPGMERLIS
# [5] = molecular target: Protein kinase C theta type (Homo sapiens) (UniProt Q04759); settings: at 1 µM
# [6] = molecular target: Protein kinase C beta type (Homo sapiens) (UniProt P05771); settings: at 0.1 µM
# Sequence of Protein kinase C beta type (Homo sapiens) (P05771 2-671 limits assumed): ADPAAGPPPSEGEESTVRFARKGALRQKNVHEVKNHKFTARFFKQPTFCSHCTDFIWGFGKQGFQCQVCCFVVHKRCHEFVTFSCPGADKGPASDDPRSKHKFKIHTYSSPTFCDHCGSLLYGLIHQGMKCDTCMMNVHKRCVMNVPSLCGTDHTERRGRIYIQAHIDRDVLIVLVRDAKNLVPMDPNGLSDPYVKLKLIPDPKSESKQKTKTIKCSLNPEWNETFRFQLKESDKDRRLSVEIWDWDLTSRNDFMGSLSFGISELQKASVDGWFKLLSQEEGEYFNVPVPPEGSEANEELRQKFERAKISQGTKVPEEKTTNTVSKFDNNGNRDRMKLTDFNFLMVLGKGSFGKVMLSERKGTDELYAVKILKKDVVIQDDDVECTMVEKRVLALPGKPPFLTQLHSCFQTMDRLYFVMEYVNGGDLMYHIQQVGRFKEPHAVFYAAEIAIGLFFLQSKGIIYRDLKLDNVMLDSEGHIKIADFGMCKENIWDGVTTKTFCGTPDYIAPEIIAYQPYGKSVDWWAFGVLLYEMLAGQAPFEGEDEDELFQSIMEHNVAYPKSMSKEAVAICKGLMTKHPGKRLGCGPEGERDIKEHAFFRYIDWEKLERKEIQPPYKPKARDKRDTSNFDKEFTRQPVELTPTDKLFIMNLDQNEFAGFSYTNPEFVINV
# [7] = molecular target: Protein kinase C beta type (Homo sapiens) (UniProt P05771); settings: at 1 µM
# [8] = molecular target: T2, Serine/threonine-protein kinase D1 (Homo sapiens) (UniProt Q15139); settings: at 0.1 µM
# T2 sequence (whole entry): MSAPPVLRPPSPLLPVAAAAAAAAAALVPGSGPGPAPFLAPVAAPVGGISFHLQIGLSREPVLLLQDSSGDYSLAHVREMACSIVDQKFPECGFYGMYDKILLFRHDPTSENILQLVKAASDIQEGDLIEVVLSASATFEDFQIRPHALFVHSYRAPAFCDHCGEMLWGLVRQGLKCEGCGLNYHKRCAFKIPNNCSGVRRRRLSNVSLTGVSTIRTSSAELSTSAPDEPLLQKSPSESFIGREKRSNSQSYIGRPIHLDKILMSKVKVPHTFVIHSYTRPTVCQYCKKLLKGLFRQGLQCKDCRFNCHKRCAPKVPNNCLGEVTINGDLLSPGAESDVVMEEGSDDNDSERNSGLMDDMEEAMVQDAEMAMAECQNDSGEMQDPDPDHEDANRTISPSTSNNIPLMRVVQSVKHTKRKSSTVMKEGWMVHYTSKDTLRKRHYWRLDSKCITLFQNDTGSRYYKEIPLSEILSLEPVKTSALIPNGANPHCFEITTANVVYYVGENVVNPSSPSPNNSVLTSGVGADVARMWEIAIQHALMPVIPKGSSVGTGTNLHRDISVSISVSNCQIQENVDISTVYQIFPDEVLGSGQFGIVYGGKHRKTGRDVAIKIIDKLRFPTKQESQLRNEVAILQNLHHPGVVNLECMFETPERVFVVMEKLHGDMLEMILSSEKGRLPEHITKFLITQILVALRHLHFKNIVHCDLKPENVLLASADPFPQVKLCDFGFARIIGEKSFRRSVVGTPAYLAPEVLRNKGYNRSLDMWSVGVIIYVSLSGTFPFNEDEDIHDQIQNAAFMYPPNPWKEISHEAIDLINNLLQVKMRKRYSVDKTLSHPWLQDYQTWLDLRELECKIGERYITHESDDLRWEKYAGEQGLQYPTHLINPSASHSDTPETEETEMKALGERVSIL
# [9] = molecular target: T2, Serine/threonine-protein kinase D1 (Homo sapiens); settings: at 1 µM
# [10] = molecular target: T3, Serine/threonine-protein kinase D2 (Homo sapiens) (UniProt Q9BZL6); settings: at 0.1 µM
# T3 sequence (whole entry): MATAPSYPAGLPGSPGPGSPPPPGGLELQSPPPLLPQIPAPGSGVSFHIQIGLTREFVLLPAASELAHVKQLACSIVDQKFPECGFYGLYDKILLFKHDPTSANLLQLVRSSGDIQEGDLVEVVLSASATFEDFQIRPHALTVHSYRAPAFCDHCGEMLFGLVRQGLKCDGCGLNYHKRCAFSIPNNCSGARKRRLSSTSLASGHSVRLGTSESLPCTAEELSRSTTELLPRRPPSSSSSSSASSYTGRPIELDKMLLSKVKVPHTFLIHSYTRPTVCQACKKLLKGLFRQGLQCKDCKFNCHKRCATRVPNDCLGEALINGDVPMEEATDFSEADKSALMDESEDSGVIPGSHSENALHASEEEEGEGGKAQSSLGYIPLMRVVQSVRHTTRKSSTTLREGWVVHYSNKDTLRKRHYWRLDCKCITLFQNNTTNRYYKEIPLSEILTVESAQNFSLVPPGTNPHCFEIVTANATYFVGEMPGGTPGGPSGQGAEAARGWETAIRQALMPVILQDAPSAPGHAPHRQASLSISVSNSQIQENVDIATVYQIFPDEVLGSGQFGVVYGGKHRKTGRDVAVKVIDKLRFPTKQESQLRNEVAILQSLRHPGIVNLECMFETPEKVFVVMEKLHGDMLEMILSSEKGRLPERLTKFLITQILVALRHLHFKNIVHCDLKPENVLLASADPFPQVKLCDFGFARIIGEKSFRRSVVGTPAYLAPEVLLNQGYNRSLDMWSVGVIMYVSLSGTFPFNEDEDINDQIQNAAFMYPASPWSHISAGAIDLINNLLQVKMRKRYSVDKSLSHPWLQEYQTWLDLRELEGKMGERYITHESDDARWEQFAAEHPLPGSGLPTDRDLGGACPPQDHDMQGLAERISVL
# [11] = molecular target: T3, Serine/threonine-protein kinase D2 (Homo sapiens); settings: at 1 µM
# [12] = molecular target: T4, Serine/threonine-protein kinase D3 (Homo sapiens) (UniProt O94806); settings: at 0.1 µM
# T4 sequence (whole entry): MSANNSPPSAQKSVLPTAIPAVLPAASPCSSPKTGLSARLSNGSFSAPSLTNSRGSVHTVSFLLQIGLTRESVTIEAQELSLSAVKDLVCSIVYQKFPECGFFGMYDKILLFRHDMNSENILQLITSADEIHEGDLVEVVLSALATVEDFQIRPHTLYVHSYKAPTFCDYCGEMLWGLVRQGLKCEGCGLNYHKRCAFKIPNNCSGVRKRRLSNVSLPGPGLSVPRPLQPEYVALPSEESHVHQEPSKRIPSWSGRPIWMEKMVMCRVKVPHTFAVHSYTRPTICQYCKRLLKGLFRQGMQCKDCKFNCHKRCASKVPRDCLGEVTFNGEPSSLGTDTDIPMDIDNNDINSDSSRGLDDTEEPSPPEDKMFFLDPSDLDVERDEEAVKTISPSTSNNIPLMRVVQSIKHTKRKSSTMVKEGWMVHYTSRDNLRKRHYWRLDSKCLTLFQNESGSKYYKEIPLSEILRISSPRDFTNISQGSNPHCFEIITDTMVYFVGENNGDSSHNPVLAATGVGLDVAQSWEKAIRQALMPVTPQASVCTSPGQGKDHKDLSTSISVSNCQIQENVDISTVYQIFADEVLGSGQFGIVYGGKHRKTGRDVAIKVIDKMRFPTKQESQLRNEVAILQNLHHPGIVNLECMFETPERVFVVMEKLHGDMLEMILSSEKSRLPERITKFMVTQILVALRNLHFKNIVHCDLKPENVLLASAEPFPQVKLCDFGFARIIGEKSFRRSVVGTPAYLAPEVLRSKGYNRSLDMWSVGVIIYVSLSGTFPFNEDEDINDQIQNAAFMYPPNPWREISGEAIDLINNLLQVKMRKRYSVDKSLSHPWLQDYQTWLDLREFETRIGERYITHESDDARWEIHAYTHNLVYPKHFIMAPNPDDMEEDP
# [13] = molecular target: T4, Serine/threonine-protein kinase D3 (Homo sapiens); settings: at 1 µM
# [14] = molecular target: T5, cGMP-dependent protein kinase 1 (Homo sapiens) (UniProt Q13976); settings: at 0.1 µM
# T5 sequence (whole entry): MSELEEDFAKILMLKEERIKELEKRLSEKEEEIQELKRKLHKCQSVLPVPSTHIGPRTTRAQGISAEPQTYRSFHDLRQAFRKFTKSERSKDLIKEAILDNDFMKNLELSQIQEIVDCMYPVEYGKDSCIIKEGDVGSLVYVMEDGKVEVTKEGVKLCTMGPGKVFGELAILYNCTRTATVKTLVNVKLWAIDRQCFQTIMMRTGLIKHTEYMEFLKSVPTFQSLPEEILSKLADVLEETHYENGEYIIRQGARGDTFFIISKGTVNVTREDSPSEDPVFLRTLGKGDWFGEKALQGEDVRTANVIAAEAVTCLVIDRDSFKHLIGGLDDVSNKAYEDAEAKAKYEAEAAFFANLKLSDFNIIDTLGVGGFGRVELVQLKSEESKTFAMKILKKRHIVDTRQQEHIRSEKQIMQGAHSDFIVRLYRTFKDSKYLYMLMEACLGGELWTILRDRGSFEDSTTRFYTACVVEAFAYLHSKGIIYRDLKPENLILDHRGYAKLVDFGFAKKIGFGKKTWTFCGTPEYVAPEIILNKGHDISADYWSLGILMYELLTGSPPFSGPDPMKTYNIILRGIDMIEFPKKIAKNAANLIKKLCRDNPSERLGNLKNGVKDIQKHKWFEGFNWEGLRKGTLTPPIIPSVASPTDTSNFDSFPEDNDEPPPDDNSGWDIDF
# [15] = molecular target: T5, cGMP-dependent protein kinase 1 (Homo sapiens); settings: at 1 µM
# [16] = molecular target: T6, cGMP-dependent protein kinase 2 (Homo sapiens) (UniProt Q13237); settings: at 0.1 µM
# T6 sequence (whole entry): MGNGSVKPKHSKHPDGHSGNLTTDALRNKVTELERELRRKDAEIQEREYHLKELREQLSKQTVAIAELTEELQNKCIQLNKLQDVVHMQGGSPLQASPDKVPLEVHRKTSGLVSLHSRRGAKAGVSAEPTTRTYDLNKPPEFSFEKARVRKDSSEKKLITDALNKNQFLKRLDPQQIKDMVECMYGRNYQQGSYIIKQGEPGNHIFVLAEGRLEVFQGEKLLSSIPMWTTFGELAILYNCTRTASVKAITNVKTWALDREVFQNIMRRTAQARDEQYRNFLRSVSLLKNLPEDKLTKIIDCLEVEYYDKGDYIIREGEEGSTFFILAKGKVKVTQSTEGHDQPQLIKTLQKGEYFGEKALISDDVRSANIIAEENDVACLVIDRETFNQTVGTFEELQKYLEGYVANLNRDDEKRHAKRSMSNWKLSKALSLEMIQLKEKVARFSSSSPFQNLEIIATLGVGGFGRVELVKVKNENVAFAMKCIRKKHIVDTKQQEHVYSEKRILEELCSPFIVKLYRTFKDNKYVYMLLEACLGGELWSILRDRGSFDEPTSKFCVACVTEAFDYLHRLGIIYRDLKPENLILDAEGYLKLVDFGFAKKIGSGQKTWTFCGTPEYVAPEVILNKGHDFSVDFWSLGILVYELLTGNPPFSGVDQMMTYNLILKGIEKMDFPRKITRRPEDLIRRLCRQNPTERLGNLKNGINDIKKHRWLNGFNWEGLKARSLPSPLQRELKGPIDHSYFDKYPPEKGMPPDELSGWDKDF
# [17] = molecular target: T6, cGMP-dependent protein kinase 2 (Homo sapiens); settings: at 1 µM
# [18] = molecular target: T7, cAMP-dependent protein kinase catalytic subunit PRKX (Homo sapiens) (UniProt P51817); settings: at 0.1 µM
# T7 sequence (whole entry): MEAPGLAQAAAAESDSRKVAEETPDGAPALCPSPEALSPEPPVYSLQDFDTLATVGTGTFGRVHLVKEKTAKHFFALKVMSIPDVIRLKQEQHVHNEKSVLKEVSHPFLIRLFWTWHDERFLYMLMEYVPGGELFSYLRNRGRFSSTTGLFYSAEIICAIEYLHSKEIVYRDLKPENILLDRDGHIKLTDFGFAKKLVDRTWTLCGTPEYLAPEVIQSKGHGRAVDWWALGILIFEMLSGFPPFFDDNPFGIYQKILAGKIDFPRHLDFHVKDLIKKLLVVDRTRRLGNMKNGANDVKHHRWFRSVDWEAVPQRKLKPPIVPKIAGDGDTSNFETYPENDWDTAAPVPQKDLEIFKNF
# [19] = molecular target: T7, cAMP-dependent protein kinase catalytic subunit PRKX (Homo sapiens); settings: at 1 µM
# [20] = molecular target: Rho-associated protein kinase 1 (Homo sapiens) (UniProt Q13464); settings: at 0.1 µM;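 also: values are mean percent inhibition of ROCK1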
# Sequence of Rho-associated protein kinase 1 (Homo sapiens) (Q13464 2-1354 limits assumed): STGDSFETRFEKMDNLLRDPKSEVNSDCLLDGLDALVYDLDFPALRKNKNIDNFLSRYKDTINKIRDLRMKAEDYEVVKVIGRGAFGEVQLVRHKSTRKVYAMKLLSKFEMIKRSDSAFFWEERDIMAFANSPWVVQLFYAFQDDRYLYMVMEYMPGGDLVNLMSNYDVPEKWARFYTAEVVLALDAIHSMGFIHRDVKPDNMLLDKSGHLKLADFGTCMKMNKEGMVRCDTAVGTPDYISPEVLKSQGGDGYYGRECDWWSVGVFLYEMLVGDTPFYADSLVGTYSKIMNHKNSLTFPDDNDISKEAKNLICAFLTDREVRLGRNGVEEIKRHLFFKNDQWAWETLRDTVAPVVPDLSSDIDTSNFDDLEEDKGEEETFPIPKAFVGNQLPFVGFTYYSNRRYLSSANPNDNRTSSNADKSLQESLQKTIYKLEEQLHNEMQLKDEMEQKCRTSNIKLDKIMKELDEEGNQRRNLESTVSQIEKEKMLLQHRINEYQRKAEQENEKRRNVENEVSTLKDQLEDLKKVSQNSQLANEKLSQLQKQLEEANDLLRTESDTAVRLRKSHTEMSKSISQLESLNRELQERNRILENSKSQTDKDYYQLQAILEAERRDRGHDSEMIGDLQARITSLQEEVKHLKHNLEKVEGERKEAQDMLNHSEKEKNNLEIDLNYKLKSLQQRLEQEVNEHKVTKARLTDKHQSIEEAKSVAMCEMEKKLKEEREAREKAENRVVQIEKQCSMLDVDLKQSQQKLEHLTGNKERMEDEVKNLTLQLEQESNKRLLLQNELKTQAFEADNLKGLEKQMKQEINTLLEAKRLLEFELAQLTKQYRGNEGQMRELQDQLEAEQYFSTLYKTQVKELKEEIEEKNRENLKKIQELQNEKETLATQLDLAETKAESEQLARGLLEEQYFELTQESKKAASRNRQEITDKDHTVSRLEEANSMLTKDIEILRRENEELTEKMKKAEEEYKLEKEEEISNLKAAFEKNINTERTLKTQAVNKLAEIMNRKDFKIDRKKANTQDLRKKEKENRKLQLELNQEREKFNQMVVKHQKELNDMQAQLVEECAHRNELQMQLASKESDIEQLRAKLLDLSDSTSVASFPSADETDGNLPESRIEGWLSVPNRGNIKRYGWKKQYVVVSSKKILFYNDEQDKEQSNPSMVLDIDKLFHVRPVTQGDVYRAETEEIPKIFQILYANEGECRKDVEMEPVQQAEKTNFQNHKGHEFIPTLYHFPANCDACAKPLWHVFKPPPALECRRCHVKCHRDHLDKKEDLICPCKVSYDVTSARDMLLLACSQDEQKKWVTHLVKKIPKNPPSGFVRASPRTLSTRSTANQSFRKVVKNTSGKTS
SMILES,inhibition [1],inhibition [2],inhibition [3],inhibition [4],inhibition [5],inhibition [6],inhibition [7],inhibition [8],inhibition [9],inhibition [10],inhibition [11],inhibition [12],inhibition [13],inhibition [14],inhibition [15],inhibition [16],inhibition [17],inhibition [18],inhibition [19],inhibition [20]
NS(=O)(=O)c1ccc(Nc2cc(-c3ccc(O)c(F)c3)n[nH]2)cc1,-0.85%,-0.61%,0.05%,-1.75%,-1.1%,-0.96%,0.72%,-1.96%,4.59%,-2.32%,2.89%,-2.85%,0.82%,-1.74%,-1%,-1.16%,0.01%,-0.97%,-1.36%,-0.2%
CN(C)CCCNc1nccc(-c2c(-c3ccc(F)cc3)nn3cc(C(F)(F)F)ccc23)n1,4.68%,0.91%,2.26%,0.23%,0.19%,0.57%,3.33%,-1.67%,0.04%,-1.36%,0.34%,-1.49%,-0.32%,1.15%,3.76%,1.88%,3.07%,1.15%,-0.47%,0.76%
